Luc counter = Counterscreen for Luciferase (Kinase-Glo TM) Inhibition | Luciferin 4-monooxygenase (Photuris pensylvanica), Q27757 | Kinase-Glo luciferase, ATP luminescence, 8 min | Potency, µM (titrated, usually from 38.3 µM), for the others: top-dose activity change, negative = inhibition, usual class: inhibitors | 0.28% of 200,000 active; note: nearly all actives have a fitted effect of over 60% in size
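Kinase-Glo luciferase light output from ATP and luciferin was measured with 10 uM ATP, within the enzyme's linear range. Buffer: 50 mM imidazole pH 7.2, 50 mM KCl, 7 mM MgCl2, 0.01% Tween 20, 0.05% BSA; luminescence read after 8 min at ambient temperature.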
Gal4-VP16 FLuc = VP16 counterscreen qHTS for inhibitors of ROR gamma transcriptional activity | Drosophila S2 Gal4-VP16 UAS-luciferase, luminescence, 20 h | Potency, µM (doses to about 53.6 µM), inactives show top-dose activity, negative = inhibition, actives largely listed as inhibitors | 3.5% of 310,000 active;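 note: Gal4-VP16 expression switched on by copper sulfate through the metallothionein promoter; nearly all actives have a fitted effect of over 50% in size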
RORg inh = qHTS for inhibitors of ROR gamma transcriptional activity; Drosophila S2 Gal4-RORgamma UAS-luciferase reporter, 20 h; 5.4% of 310,000 active; Potency, µM (titrated, usually from 53.6 µM), without a hit: at the highest dose activity change, negative = inhibition, actives largely listed as inhibitors; AID 2551, 2010; note: nearly all actives have a fitted effect of over 60% in size
Target sequence (P51450 whole entry, looked up, the tested form may be a part): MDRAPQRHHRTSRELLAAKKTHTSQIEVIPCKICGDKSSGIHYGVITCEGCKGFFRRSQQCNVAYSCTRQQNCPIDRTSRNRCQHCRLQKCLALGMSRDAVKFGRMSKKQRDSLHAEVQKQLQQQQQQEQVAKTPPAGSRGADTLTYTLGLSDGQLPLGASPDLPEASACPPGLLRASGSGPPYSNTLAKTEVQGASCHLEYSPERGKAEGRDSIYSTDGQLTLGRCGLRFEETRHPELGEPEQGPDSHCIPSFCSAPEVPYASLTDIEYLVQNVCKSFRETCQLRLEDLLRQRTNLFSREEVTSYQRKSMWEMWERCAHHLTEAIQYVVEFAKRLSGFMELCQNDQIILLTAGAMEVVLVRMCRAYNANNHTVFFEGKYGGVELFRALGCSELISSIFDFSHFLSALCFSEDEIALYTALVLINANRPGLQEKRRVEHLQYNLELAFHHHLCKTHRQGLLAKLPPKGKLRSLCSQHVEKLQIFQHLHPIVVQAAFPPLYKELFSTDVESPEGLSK
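Stable Schneider cell line, Gal4 DNA-binding domain fused to ROR gamma, UAS-luciferase. Cmpd 1 hr RT → CuSO4 700 uM final → 20 hr RT → luciferase reagent 10 min → luminescence.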
Starred values were filed as active, the others as inactive; u = inconclusive; x = no result shown; [ ] = dose if it differs, or a comment. This is a sample that favours compounds with a hit; in the whole collection about 6.4% have one here. Calls come from the whole dose curve; as a rule, active = well fitted curve in the direction sought with a large enough effect; inconclusive = small, poorly fitted or top-dose-only effect, or another doubt; inactive = no such curve, though single readings can be large; an effect the other way counts as inactive or inconclusive. % is set by controls: 0 for no effect and ±100 for the full control effect; potency is the fitted concentration of half-maximal effect.

SMILES	Luc counter	Gal4-VP16 FLuc	RORg inh
CC/C(=N\NC(=O)c1c(-c2ccccc2)noc1C)c1ccc(C)o1	-3%	-11%	u
O=C(N/N=C(\c1ccccc1)c1ccccn1)c1cccc([N+](=O)[O-])c1	-1%	-13%	0.45µM*
O=C(N/N=C/c1ccc(Sc2ccccn2)o1)c1cc2ccccc2cc1O	-2%	19%[0.365 µM]	16µM*
CC(NC(=O)Nc1ccccc1)C(c1ccccc1)N1CCOCC1 (centres undefined)	-1%	-8%	u
C=C1c2cccc(C(F)(F)F)c2O[C@H](C(=O)OCC)[C@@H]1CCCCCC	-1%[39.9 µM]	6%	3%
O=C(N/N=C/c1cccc(NC(=O)c2ccc(Cl)cc2)c1)c1cccc(O)c1	x	-5%	-9%
O=C(O)CCn1cc(/C=C/C(=O)c2ccc(Cl)cc2)c(-c2ccc(Br)cc2)n1	x	u	7.1µM*
Cc1ccc(NC(=S)N(CCN(C)C)C(C)c2cccnc2)cc1 (centres undefined)	-2%	-2%[10 µM]	-35%
Cc1nc(SCc2ccc(OCCC(C)C)cc2)n[nH]1	2%	u	-26%
CC1COc2ccccc2N1C(=O)c1ccc(Cl)nc1 (centres undefined)	4%	-2%	-16%
Cn1cc(/C=C(\C#N)C(=O)Nc2ncc(Cc3ccc(Cl)cc3)s2)c2ccccc21	-3%	2.5µM*	2µM*
Cc1nc2oc3ccc(Cl)cc3c(=O)c2cc1C(=O)O	x	u	-16%
O=S(=O)(c1ccccc1)N1CCC2(CCN(c3cccc(-c4ccccc4)c3)CC2)CC1	-5%	-13%	6%
c1cncc(-c2cncnc2NCc2cccs2)c1	x	8%	20%
CC(C)C(=O)NC(=S)N(Cc1ccccc1)Cc1ccccc1	-2%	5µM*	2.8µM*
C/C(=N/OC(=O)c1ccccc1)c1oc(C)nc1C	x	-3%	9%
CNCCCOc1cc(C)cc(C)c1C	-3%	-16%	-5%
COC(=O)c1ccc(C)c(-n2c(=O)n(Cc3ccccc3)c(=O)c3[nH]cnc32)c1	x	6%	14%
O=C1C2CCCN2C(=S)N1C1CCCCC1 (centres undefined)	x	-9%	21%
Cc1oc(-c2ccc3c(c2)OCCO3)cc1C(=O)O	13µM*	1.4µM*	0.89µM*
NC1=NN=C(c2ccc3c(c2)OCCO3)CS1	u	10µM*	10µM*
CCc1cc(C(=O)Nc2ncccc2O)sc1C	x	10µM*	7.9µM*
COC(=O)C(Cc1ccccc1)NC(=S)NC(=O)c1ccccc1 (centres undefined)	5%	u	3.2µM*
CN1CCN(NC(=O)NC2CCCCC2)CC1	x	1%	-6%
COc1ccc(/C=C/C(=O)NC(=S)N2CCN(C)CC2)cc1	-5%	u	5.6µM*
SMILES	Luc counter	Gal4-VP16 FLuc	RORg inh
COc1ccccc1CCCNC(=O)C1CCC(=O)N(CCc2cccc(F)c2)C1 (centres undefined)	x	11%	20%
COC(=O)CSc1nnc(-c2sc3ccccc3c2Cl)o1	-4%	20µM*	u
COc1cc2[nH]c(=S)nc(NCCCOC(C)C)c2cc1OC	0%	u	16µM*
COc1cccc(-c2ccc(NC(=O)C3CCCN(CCCn4nc(C)cc4C)C3)cc2)c1 (centres undefined)	x	-4%	u
COc1ccc(OC)c(/C=N\NC(=O)CC(=O)NCCc2ccccc2)c1	0%	4%	-3%
Cc1c(Cl)sn(-c2ccc(Cl)cc2)c1=O	-2%	2.8µM*	1.6µM*
C=CCN1C(=O)C(CCCC)NC1=S (centres undefined)	-1%	u	u
O=C1C=CC(=O)N1c1cccc(-c2ccccc2)c1	x	-27%	0%
CC(=O)OC[C@H]1O[C@H](C/C=N/OC[C@@H](O)[C@H]2O[C@@H]3OC(C)(C)O[C@@H]3[C@H]2O)C=C[C@@H]1OC(C)=O	2%	-10%	-4%
S=c1[nH]nc(-c2ccc(Cl)cc2)n1CCCN1CCOCC1	1%	-3%	10µM*
O=C(Nc1ccc(OCC(F)(F)C(F)F)cc1)c1ccncc1	-5%	-26%	7%
O=[N+]([O-])c1cccc(/C=C/c2ccc3cccc(O)c3n2)c1	x	4.5µM*	3.2µM*
O=C(O)CC(NC(=O)C(c1ccccc1)c1ccccc1)c1cccc([N+](=O)[O-])c1 (centres undefined)	x	-2%	-10%
COc1cccc(-c2nc(CS(=O)(=O)CC(=O)NCCN3CCOCC3)c(C)o2)c1	x	-4%	-15%
Cc1ccc(C[n+]2cccc(-c3ccccc3)c2)c(C)c1	-1%	u	u
